Source: PubChem BioAssay
A number with no mark means an inactive call.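 The calls were made as follows: active = RAM network inhibition above 8.4% in each of two replicates, 3 SD over the compound average; inconclusive = above 8.4% inhibition in only one replicate; inactive = 8.4% inhibition or less in each replicate.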

Assay: RAM signaling pathway blockade in yeast – S. cerevisiae, Pdr1DBD-CYC8 efflux-inhibited sensitized strain, primary screen (AID 1298);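 also: 0% = DMSO untreated cells without growth and 100% = 10 µM 1-NA-PP1 full growth; higher means more yeast growth rescued from 5-FOA killing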
Conditions: S. cerevisiae cbk1-as DSE1-URA3 strain, 5-FOA growth OD615, 2 d; at 50 µM; hits give high values

SMILES | RAM network inhibition [%]
CC1(C(=O)NCc2cccnc2)CCC(=O)N1Cc1cccs1 (configuration not stated) | 3.95
C=CCOC(=O)C1=C(C)NC(C)=C(C(=O)OCC=C)C1c1ccc(O)cc1 | 2.05
C=CCNC(=O)c1ccc(C)cc1Cl | 1.37
c1cncc(-c2noc(-c3ccco3)n2)c1 | 4.61
O=C(O)C1C2C=CC(C2)C1C(=O)NCCc1cccc(Cl)c1 (configuration not stated) | 2.92
O=C1c2oc3ccc(F)cc3c(=O)c2C(c2cccc(O)c2)N1CCCN1CCOCC1 (configuration not stated) | 0.27
COc1cc(Nc2cc(C)nc3nc(C)nn23)cc(OC)c1OC | 4.23
CNC(=O)c1ccsc1NC(=O)c1ccc(Cl)s1 | 2.36
C=CCSC1=C(C#N)C(c2ccc(OCC)cc2)CC(=O)N1 (configuration not stated) | 4.8
O=C(NC1CCCCCC1)C1CCN(S(=O)(=O)c2cccc3cccnc23)CC1 | 1.35
CC(C)NC(=O)CCCc1ccccc1 | -0.58
Cc1nc2ccc(NC(=O)c3ccc(S(=O)(=O)N4CCOCC4)cc3)cc2s1 | 4.83
Cc1cc(Nc2cc(C)on2)n2ncnc2n1 | 2.24
O=C1C2CCCN2C(c2ccc(Br)cc2)N1c1ccc(F)cc1 (configuration not stated) | 9.1
Cc1cc(NC(=O)CSc2nnc(C)c(=O)[nH]2)no1 | 1.75
CCOC(=O)C(C)Sc1nnc(Cc2cc(=O)[nH]c(=O)[nH]2)n1-c1ccc(OCC)cc1 (configuration not stated) | 2.89
CCOc1ccc(N(CC(=O)O)S(=O)(=O)c2ccc(OC)c(OC)c2)cc1 | 1.05
